Test results as given in PubChem BioAssay AID1508600 (Functional Genomics Laboratory (NCATS/FGL), 2020).
Hit rate of the full screen: of about 53,000 sequences, about 3,700 (7%) were called active.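 Rule for the calls: active = gene knockdowns whose robust z-score for IL-1 alpha signal is at least 2 or at most -2, so actives lie on both sides; inactive = the rest.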 Shown is part of a subset that was picked to be rich in actives.

Assay: Components of the Cytosolic LPS Sensing Pathway: Gene Identification via Genome-wide siRNA Screen;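 note: robust z of the log signal after scaling to non-targeting control siRNA wells of the plate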
Conditions: RAW264.7 macrophages, IL-1a HTRF, actives lie on both sides, screened at 100 nM (by protocol), cells primed 5 h with Pam3CSK4 first
Outline: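 RAW264.7; siRNA 100 nM final, RNAiMAX, 48h 37 degrees C; Pam3CSK4 5 h; LipidA + TransIT-TKO 24 h; IL-1a HTRF; CellTiter-Glo viability; robust z vs negative-control median.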

z-score, active:
GGCUUACCUACAACAAGUUTT against Ccnt1 -2.07
GGUGUCAGCGAAAAGCAGUTT against Ring1 -2.2
GGUACAUCUUAGAGGCCAATT against Epo 2.66
GCCACAUUCUUCUCAACCUTT against Tas2r106 -2.14
GGUGUGUUCCCAACUGGUGTT against Olfr1124 2.04
GGCUCCUCUCCAAGAAUAUTT against Prr14l 2.03
GGCUUUUAAGUUCUUCCAGTT against Ptbp3 2.44
CGGCUUGCUACUUUGGAACTT against Gda 2.55
CCAGUGUAGAGCACAAAUCTT against Ahr 2.51
GGGAAUGGAGGUCCAGAUUTT against Spatc1l -2.33
GCGAAUUCGAAAGCUAUGATT against Arhgef10 -2.19
GGUGGAAUUUUCAACUUACTT against Nkx3-1 5.36
GGAAUAUUCUCUCAUCACATT against Mmachc -2.07
GGACUGGUUCUUCAGUACCTT against Cradd 2.21

z-score, inactive:
GGGAAUUUCAGGCUAUAUUTT against Taf2 1.13
GGAAGAUGGGCGACUCUAUTT against Pkmyt1 0.176
GCCGGAACAUCCAGAAUAGTT against Cpeb2 -0.644
GGAUGAAAUUGGAAAGGGCTT against Camkk2 -0.0472
GGUUCAUCCAACUUUCAAGTT against Stac3 0.587
GGUCCAUUAGCUAAAUCUUTT against Mysm1 1.87
GCUCACUCUUUCCAACUAUTT against Ubox5 0.465
GGUACCAACGUGUAUGGCATT against Gpaa1 0.182
GGACUUUCUUAACUACACUTT against Slc2a3 0.865
GGAAAUCCAUGAGAAGGUGTT against Ctbp2 0.732
GGGAAACAGAAGUAUCUAUTT against Ar -0.708
GGCCUACAGGACAAAGUUUTT against Comt 0.394
CCGUUGAUAUCCACAUGAATT against Plod3 1.97
GGAAGAAGCCACCAUGUACTT against Pbx4 -1.75
GGAAAUGUCUUAUGAUAACTT against Col5a1 0.194
GCUUCCUUAUUGACAAUGGTT against Rbm19 0.596
GGACUCUUUUUGUUCUUUGTT against Vgll2 -1.22
GGGUUGAAGUUUGUCGAAATT against Nlgn1 0.496
AGGAAAGAAAAUAUGCUGATT against Cox17 1.12
GGAAAAACAGCUUAACACUTT against Pate4 0.66
GGGACUGGCACCAUUUGUUTT against Cetn4 -0.289
GGCCAUUUAUCCAUGGUUGTT against Zdhhc17 0.954
GGAGAAACUUCUUUAAAGCTT against 5830427D03Rik 0.573
CCAUGUAUGCCUCAACAUATT against Ltf 0.517
GCCAAUAGCUCCAGCUUGATT against Olfr668 0.534
GCAGAGCGGGAUUUCAUUCTT against Sh3glb2 -1.23
CCUCGAGAGACUUUCAUGGTT against F2 -0.475
CGCAUCAUAUUCUGAUUCCTT against Rmnd5b 0.138
GGUUCUGGUUGAUAGAGAUTT against 4931428L18Rik 0.373
GGUCUACUCUUCAUAUCGCTT against Rab3d -0.566
CCGUCCAUUGCACUGGAUATT against Arntl2 0.024
GGCCUUGAUUCAAUUCAACTT against Tgm6 0.812
GGAAAAAGAGCUUUUGGUCTT against Piwil2 0.528
GGACACAGGGUCUCUUACATT against Msrb2 -1.25
GCUGGGUUGCUGAUUUUUGTT against Arl5a -0.881
GGUUUUCCAUCUCCUCCAGTT against Klrc1 0.789
GGUGGUUACACAAGGAACATT against Phgdh -0.314
GGUAGAGAGCUCAACAGGGTT against Klrb1c 0.287
GGGCAUGAUUUUCACUUCCTT against Gpr150 0.79
GCUCCUACGUGUCAGCCUUTT against Skor1 -0.815
GGCUGUCGUCAUUGAAGGATT against Ankrd27 -0.771
GGAAGGACAAUCAGUUCCUTT against Thsd7b 0.999
UCAACUGCUUAGAGCAUGUTT against Tmem259 0.653
AAAAGAUGCAUGUCUCCUUTT against Hbq1a -1.76
GGAGGUCCAGAAGAAUUAUTT against Pam16 0.957
GGUGAAACCCUGAAAGUCCTT against Tmem154 -0.169
GGAGCUGAACCUGAGCUAUTT against Tlr9 -0.341
GGCCAAAAGGUUGAGCAGUTT against Nsun2 0.311
GGGCAUACAUAUAACCUAUTT against Fermt2 -0.285
GGAACCAGAUCUCAUGCCCTT against Endov -1.47
CCAGAUGGGAUACCUCUACTT against Tmed6 0.303
GGAACCACUGCUUUCAAAATT against Cd36 0.83
CCCAUCGAUCCAUCACAUUTT against Olfr63 -1.47
GCCUUUGUGGACCAUCCAATT against Thy1 -0.954
